# From PubChem BioAssay (Tox21)
# “And” between values parts separate entries of the source, which are not always exact repeats. Equal values may be shown once. Results filed as inconclusive are left out. Where a call stands in place of a potency, no number is given. Some compounds were tested as several samples or in several runs, with calls that do not always agree. The source made the active and inactive calls. Calls come from the whole dose curve.
# Assay: qHTS assay to identify small molecule agonists of the progesterone receptor (PR) signaling pathway - cell viability counter screen (AID 1346799); note: nearly all actives have a fitted effect of over 45% in size
# Conditions: PR-UAS-bla HEK293T viability, CellTiter-Glo luminescence, 16 h; series mostly up to 92.4 µM
# From the text: National Center for Advancing Translational Sciences [NCATS]
# NIH Chemical Genomics Center [NCGC]
# U.S. Environmental Protection Agency [EPA]
# National Institutes of Environmental Health Sciences [NIEHS]
# National Toxicology Program [NTP]
# U.S. Food and Drug Administration [FDA]
# Progesterone receptor (PR), a nuclear hormone receptor, plays an important role in development, metabolic homeostasis and reproduction. It is activated by the steroid hormone progesterone. Endocrine disrupting chemicals (EDCs) and their interactions with steroid hormone receptors like PR causes disruption of normal endocrine function. To identify the compounds that stimulate PR signaling, a PR-UAS-bla GripTite cell line i.e. PR-UAS-bla HEK293T (Invitrogen, Carlsbad, CA, USA) containing a beta-lactamase reporter gene under the control of an UAS response element was used to screen Tox21 10K compound library. The cytotoxicity of the Tox21 compound library against the PR-bla cell line was tested in parallel by measuring the cell viability using CellTiter-Glo assay in the same wells.
# Tox21 Assay Protocol Summary:
# PR-UAS-bla HEK293T cells were dispensed at 3,000 cells/5 uL of assay medium containing 2% charcoal stripped FBS per well into black wall/clear-bottom 1536-well plates using a Multidrop Combi (ThermoFisher Scientific, Waltham, MA) dispenser. After the assay plates were incubated at a 37C and 5% CO2 for 6 hr, 23 nL of compounds dissolved in DMSO, positive controls or DMSO only was transferred to the assay plate by a Pintool station (Kalypsys, San Diego, CA). The plates were incubated at 37C and 5% CO2 for 16 hr. Then 1 uL of LiveBLAzer B/G FRET substrate was added using a Flying Reagent Dispenser (FRD, Aurora Discovery, San Diego, CA), the plates were incubated at room temperature for 2 hours, and fluorescence intensity was measured by an Envision plate reader (PerkinElmer, Shelton, CT). For cell viability readout that measures cytotoxicity, 4 uL/well of CellTiter-Glo reagent was added into the assay plates using a FRD. After 30 min incubation at room temperature, the luminescence intensity in the plates was measured using a ViewLux (PerkinElmer) plate reader.
# Potency is the fitted concentration of half-maximal effect.
row,Structure (SMILES),Potency
1,C=C[C@H]1CN2CC[C@H]1C[C@@H]2[C@@H](O)c1ccnc2ccc(OC)cc12,inactive
2,CC(C)[N+](C)(CCOC(=O)C1c2ccccc2Oc2ccccc21)C(C)C,inactive
3,Nc1ccc2c(O)cc(S(=O)(=O)O)cc2c1,inactive and 9.69 µM (active)
4,CC/C(=C(/CC)c1ccc(O)cc1)c1ccc(O)cc1,inactive
5,Cc1ccc(S(=O)(=O)O)cc1C,inactive
6,CN(C)CCCN1c2ccccc2Sc2ccc(Cl)cc21,30.6 µM (active) and 23.7 µM (active)
7,COC(=O)C(C)Oc1ccc(Oc2ncc(C(F)(F)F)cc2Cl)cc1 (stereo not given),inactive
8,CN(C)/N=N/c1nc[nH]c1C(N)=O,inactive
9,COC(=O)CC(=O)OC,inactive
10,C=CC(=O)OCCCC,inactive
11,Nc1cc(Cl)c(N)c(Cl)c1,inactive
12,O=C(CCCN1CCC(O)(c2ccc(Cl)cc2)CC1)c1ccc(F)cc1,inactive
13,COC(=O)c1ccc(C)cc1,inactive
14,O=C(O)COCCN1CCN(C(c2ccccc2)c2ccc(Cl)cc2)CC1 (stereo not given),inactive
15,CN1CCOCC1,inactive
16,O=C(O)c1ccc(O)cc1,inactive
17,C=CC(C)(O)CCC=C(C)C (stereo not given),inactive
18,c1ccc2ncccc2c1,inactive
19,NCCS(=O)(=O)O,inactive
20,O=Cc1ccccc1C=O,inactive

row,Structure (SMILES),Potency
1,CC(C)[C@@H]1CC[C@@H](C)CC1=O,inactive
2,CC(=O)Nc1ccc2c(c1)Cc1cc(NC(C)=O)ccc1-2,inactive
3,CCCCCCOCCOCCO,inactive
4,Cc1ccc2c(c1)C(=O)OC2=O,inactive
5,CC1(C)C(C=C(Cl)Cl)C1C(=O)OCc1cccc(Oc2ccccc2)c1 (stereo not given),inactive
6,Cc1ccc(C(C)(C)C)c(O)c1,inactive
7,CC(=O)[C@H]1CC[C@H]2[C@@H]3CC=C4C[C@@H](O)CC[C@]4(C)[C@H]3CC[C@]12C,inactive
8,CCC(Cc1c(I)cc(I)c(N)c1I)C(=O)O (stereo not given),inactive
9,CNC[C@H](O)c1ccc(O)c(O)c1,inactive
10,Nc1cc([N+](=O)[O-])ccc1C(=O)O,inactive
11,CC(=O)Oc1c(C)c(C)c2c(c1C)CC[C@@](C)(CCC[C@H](C)CCC[C@H](C)CCCC(C)C)O2,inactive
12,CCO[Si](CCCNC(N)=O)(OCC)OCC,inactive
13,C=CCCCCCCCCCC,inactive
14,ClC/C=C/CCl,inactive
15,FC(F)(F)C(Cl)Br (stereo not given),inactive
16,CCCOCCO,inactive
17,Nc1ccc2c(c1)C(=O)c1ccccc1C2=O,inactive
18,CCOC(=O)C(C)Oc1ccc(Oc2cnc3cc(Cl)ccc3n2)cc1 (stereo not given),inactive
19,CCCCCC1C(=O)CCC1CC(=O)OC (stereo not given),inactive
20,O=C(O)c1cc(=O)[nH]c(=O)[nH]1,inactive
